From the supplement of paper PMC6555819

System: THRa homodimer (NR concentration 90 nM)
Experiment: PBM binding z-score (relative to random genomic background probes); higher = stronger binding; sequences stand for … in GC…GCGATTGACAGCGTAGAATGAAGG
Outline: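 Binding buffer was PBS pH 7.4 with 2% milk, 0.02% Triton X-100, 1 mM DTT, 0.2 mg/mL BSA and 0.4 mg/ml salmon testes DNA. In it, ligand-free nuclear receptor dimers were incubated 1 h on custom Agilent 4×180K protein-binding microarrays carrying double-stranded probes. Antibodies against each partner (one per run) detected binding, and z-scores were calculated against random background probes after regression normalization of scanned fluorescence.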

Row | Sequence | PBM binding z-score
1 | CCTTACGGGTCACTCCAGGTTATAGCATCGGAGT | 0.826
2 | TTGCCTAGGTCATGGGCCAGTATACCACGCGAAC | 1.54
3 | TCTTGTAGATCAATGGTTAAGAAAGCCGAAGCCT | -0.412
4 | CCGACTGGGGCATAAGGTTACCCTAAGCCAGCCC | 1.55
5 | CCTTACTGGTCACTCCAGGTTATAGCATCGGAGT | 1.03
6 | ATCTCTAGGTCACCAAGTTCAGTGAATGCCGAAC | 3.22
7 | AGAACGAGGGCAATGAGTTGTTAGCACGGGTGGC | -0.39
8 | GCTGCTACGTCAGGTTGGTCAGCTAACGGGTACG | -0.55
9 | TAGCCTAGGTCAGACCGGGCCAGTATACGCTATA | -0.0936
10 | CCGAGTAGGTTATGGGGCACTCAGGCAACGGTGA | 0.0948
11 | GCTTACGGGTCAAAGGTGATAGCATGAATAGAAT | -0.0269
12 | CCTACTGGGCCAAACAGGTCATTGATGCCGATAA | 0.0902
13 | ATATGTAGGTTATGGGGTCATTCAGTTTGCGCAT | 4.19
14 | ATCGAAAGGTCGTGAGGTTAGTATACAGAAAGGC | 1.07
15 | GCGACTGGGGCAAAGCAGGTTTCCATAAGGTTGG | -0.028
16 | CCTACTAGGCCAAAAAGGTCATTGATGCCGATAA | 0.809
17 | GCTGCTAGGTCAACTGTTGGTCAGCTAAAGCTCG | 0.983
18 | AGAACGAGGGCACGTTGAGTTGATAGCAGAGTAG | 0.141
19 | CGTCCAGGGTCAAAGGTCAGTGAAGAGATGACGG | 1.48
20 | ATCACTAGGTAAAAGTTCAGTGAATCCCGAGGAT | 0.468

Row | Sequence | PBM binding z-score
21 | CCAGATAGGTGAGAAGGTAACTCAGCCTCGATTA | -0.0242
22 | ACTATTAGTTAACTTAGGGCAACCGATACGACGC | 0.447
23 | AGTCAAAGTTAACTAGGTAACGTAAGATTCAGCT | -0.252
24 | TCTTGTAGATCAAGCAGGTTAAGACAGCCTGAGT | -0.66
25 | GCTAGTTGGTAAGTAAAAGGTCACACACCGGTCG | 1.73
26 | CGAACTAGGTCATTGACAGGACAGTGAGTAGTAA | 0.505
27 | TCTTGTAGATCAATAGAGGTCAAGAAAGTGCGCT | 0.941
28 | ACTAACAGGCCAAGTTTGGGTCACTCAAACAAAG | 1.26
29 | TCTATTAGTTGAAGGGCAAACGACGAGTCCGTTT | 0.286
30 | GCTAGGTGGTCAGTAAAAGGTCACACACCGGTCG | 1.73
31 | ATCTCTAGGTAACAAGTACAGTGAAAGAGAGGAC | 0.739
32 | ATCTCTAGGTAAAAGCTCAGTGAATCCCGAGGAT | -0.296
33 | TTACCAAGGTGCAGGTCGTTGATCCCTCTGTAGA | 0.0392
34 | AGACTGAGGTTATACGTAGATCAGGGAAGAAAGT | 0.684
35 | CAAACTAGGTCAGAGGTCAAAGTCGAGCCAACCA | 2.24
36 | GCGCGGAGGACAAGGTCAGAGCTTTGTCCGTAGA | 1.33
37 | TCTCGGAGGACACGAAAGGTCAGGGCTCGACATC | 2
38 | TATGCAGGGTCAAAGGCCAGAGTACGAATGTCGA | 0.361
39 | CCTAATGGGCCAAGGTCATTGATCAGTCAAAGCA | 2.52
40 | AGAACGAGGGCACGCGGAGTTGATAGCAGAGTAG | -0.0223
